From the supplement of paper PMC10849652
The full data set covers some 7,900 targets. This sample favours those with a hit. About 0.6% of all pairs of compound and target were hits.

Legend:
Assay in all cases: log2 fold change, soluble protein after heating vs DMSO (PISA); higher = thermal stabilisation; K562 cells, 10 uM, 30 min; active = over 0.2 and 3.5 SD of the protein, either way, in both replicates (recomputed)
[1] = compound: C1=CC=C(C=C1)[C@H](COC2=CC3=C(C=C2)NC(=O)N3)NC(=O)C4=CC=CN(C4=O)CC5=CC(=C(C=C5)F)F
Method in brief: (§1)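 Aliquots of K562 cells (2×10^6 cells/mL) treated with 10 μM compound for 30 min were heated for 3 min over 48°C-58°C. After pooling and extraction in PBS with 0.5% NP-40 at 4°C, soluble protein from a 21,000xg, 90 min spin was quantified by TMTpro 16plex LC-MS/MS with channel sums equalised. Thermal stability is expressed against control samples, from duplicates, as a log2 fold change.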

[2] = compound: CC1=C(SC2=C1C(=N[C@H](C3=NN=C(N32)C)CC(=O)N)C4=CC=C(C=C4)Cl)C
Method in brief: as §1

[3] = compound: CC1=C2C(=CC=C1)N=C(N(C2=O)C3=CC=CC=C3C)CN4C=NC5=C(N=CN=C54)N
Method in brief: as §1

[4] = compound: Cc1sc2c(c1C)C(c1ccc(Cl)cc1)=N[C@@H](CC(=O)OC(C)(C)C)c1nnc(C)n1-2
Method in brief: as §1

[5] = compound: c1ccc([C@@H]2C[C@H]2NC2CCNCC2)cc1
Method in brief: as §1

Measured: log2 fold change

PFAS (UniProt O15067)
inactive: [1] -0.08 | [2] 0.021 | [3] 0.144 | [4] 0.014 | [5] -0.065

PRIM2 (UniProt P49643)
inactive: [1] -0.07 | [2] 0.063 | [3] 0.189 | [4] 0.014 | [5] -0.092

PHKG2 (UniProt P15735)
inactive: [1] 0.028 | [2] -0.033 | [3] 0.013 | [4] 0.051 | [5] 0.026

PARP1 (UniProt P09874)
inactive: [1] -0.098 | [2] 0.027 | [3] 0.182 | [4] -0.069 | [5] -0.101

PIP4K2A (UniProt P48426)
inactive: [1] -0.091 | [2] 0.032 | [3] 0.049 | [4] 0.033 | [5] -0.024

PPIL2 (UniProt Q13356)
inactive: [1] -0.028 | [2] 0.041 | [3] 0.098 | [4] -0.019 | [5] -0.011

PMPCB (UniProt O75439)
inactive: [1] 0.005 | [2] 0.111 | [3] 0.01 | [4] 0.012 | [5] -0.053

PPP2R5E (UniProt Q16537)
inactive: [1] -0.045 | [2] 0.1 | [3] 0.105 | [4] -0.118 | [5] 0.05

PTPMT1 (UniProt Q8WUK0)
inactive: [1] -0.019 | [2] 0.086 | [3] 0.029 | [4] 0.066 | [5] 0.01

PIK3C3 (UniProt Q8NEB9)
Chain of UniProt Q8NEB9 (Q8NEB9 whole entry, looked up): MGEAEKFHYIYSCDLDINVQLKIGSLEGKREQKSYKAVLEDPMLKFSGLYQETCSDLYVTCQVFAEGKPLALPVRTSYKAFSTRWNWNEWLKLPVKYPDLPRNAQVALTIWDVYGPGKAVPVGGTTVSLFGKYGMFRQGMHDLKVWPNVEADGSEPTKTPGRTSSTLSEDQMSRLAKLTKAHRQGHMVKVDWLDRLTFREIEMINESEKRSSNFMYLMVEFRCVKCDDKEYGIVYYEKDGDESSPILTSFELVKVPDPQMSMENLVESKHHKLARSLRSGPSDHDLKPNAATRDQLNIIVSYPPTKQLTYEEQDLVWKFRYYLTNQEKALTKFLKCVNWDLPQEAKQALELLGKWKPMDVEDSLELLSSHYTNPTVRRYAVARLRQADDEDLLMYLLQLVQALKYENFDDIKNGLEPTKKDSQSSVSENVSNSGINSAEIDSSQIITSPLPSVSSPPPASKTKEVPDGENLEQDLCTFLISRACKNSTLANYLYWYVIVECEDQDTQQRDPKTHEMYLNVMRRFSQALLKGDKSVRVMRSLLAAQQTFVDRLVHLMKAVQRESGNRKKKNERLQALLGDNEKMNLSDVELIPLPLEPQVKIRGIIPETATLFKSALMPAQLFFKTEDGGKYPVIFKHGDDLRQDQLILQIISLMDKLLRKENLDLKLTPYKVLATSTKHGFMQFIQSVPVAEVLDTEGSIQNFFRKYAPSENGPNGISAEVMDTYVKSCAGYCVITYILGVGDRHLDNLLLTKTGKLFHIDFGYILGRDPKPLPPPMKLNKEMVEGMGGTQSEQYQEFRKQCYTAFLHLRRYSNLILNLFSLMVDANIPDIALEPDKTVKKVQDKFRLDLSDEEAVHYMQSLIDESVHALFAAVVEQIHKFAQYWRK
inactive: [1] -0.038 | [2] 0.005 | [3] 0.009 | [4] 0.009 | [5] -0.01

POMK (UniProt Q9H5K3)
inactive: [1] 0.04 | [2] 0.027 | [3] -0.041 | [4] -0.067 | [5] -0.022

PIP4K2C (UniProt Q8TBX8)
inactive: [1] -0.148 | [2] 0.034 | [3] 0.05 | [4] -0.029 | [5] -0.042

POLR2I (UniProt P36954)
inactive: [1] 0.063 | [2] 0.104 | [3] -0.163 | [4] 0.194 | [5] -0.035

PCYT1B (UniProt Q9Y5K3)
inactive: [1] -0.063 | [2] -0.003 | [3] 0.022 | [4] 0.042 | [5] 0.034

PEX11B (UniProt O96011)
inactive: [1] -0.027 | [2] 0.056 | [3] -0.01 | [4] -0.008 | [5] -0.005

PMM1 (UniProt Q92871)
Chain of UniProt Q92871 (Q92871 whole entry, looked up): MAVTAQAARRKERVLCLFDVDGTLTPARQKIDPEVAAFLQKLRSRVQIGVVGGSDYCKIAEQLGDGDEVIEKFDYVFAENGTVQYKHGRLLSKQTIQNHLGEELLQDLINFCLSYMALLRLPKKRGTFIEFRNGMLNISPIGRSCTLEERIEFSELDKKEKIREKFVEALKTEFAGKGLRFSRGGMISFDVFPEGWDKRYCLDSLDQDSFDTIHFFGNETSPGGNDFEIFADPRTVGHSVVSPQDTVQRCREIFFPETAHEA
inactive: [1] -0.031 | [2] -0.001 | [3] 0.091 | [4] 0.004 | [5] -0.006

PTK2B (UniProt Q14289)
inactive: [1] -0.105 | [2] -0.098 | [3] 0.194 | [4] 0 | [5] -0.013

PNPLA2 (UniProt Q96AD5)
inactive: [1] 0.06 | [2] 0.014 | [3] 0.037 | [4] 0.068 | [5] -0.046

PSMD5 (UniProt Q16401)
inactive: [1] 0 | [2] 0.028 | [3] 0.006 | [4] -0.006 | [5] -0.001

PRMT7 (UniProt Q9NVM4)
inactive: [1] -0.051 | [2] 0.015 | [3] 0.056 | [4] 0.009 | [5] -0.027

PHF5A (UniProt Q7RTV0)
Chain of UniProt Q7RTV0 (Q7RTV0 whole entry, looked up): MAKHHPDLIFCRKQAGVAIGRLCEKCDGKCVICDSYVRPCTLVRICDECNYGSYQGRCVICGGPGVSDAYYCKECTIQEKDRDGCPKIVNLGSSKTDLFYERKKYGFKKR
inactive: [1] 0.048 | [2] -0.024 | [3] 0.018 | [4] 0.002 | [5] 0.018

PTTG1IP (UniProt P53801)
inactive: [1] 0.149 | [2] -0.055 | [3] -0.134 | [4] 0.04 | [5] 0.084

PRG4 (UniProt Q92954)
inactive: [1] 0.007 | [2] -0.044 | [3] -0.15 | [4] -0.309 | [5] -0.033

PPP2R5A (UniProt Q15172)
inactive: [1] -0.036 | [2] 0.07 | [3] -0.006 | [4] -0.08 | [5] -0.08

PBX2 (UniProt P40425)
inactive: [1] -0.052 | [2] 0.082 | [3] -0.011 | [4] 0.051 | [5] -0.016

POTEI (UniProt P0CG38)
inactive: [1] 0.025 | [2] 0.012 | [3] -0.059 | [4] -0.03 | [5] -0.002

PCLAF (UniProt Q15004)
inactive: [1] 0.055 | [2] -0.022 | [3] -0.045 | [4] 0.02 | [5] 0.07

PMVK (UniProt Q15126)
inactive: [1] -0.156 | [2] 0.004 | [3] 0.116 | [4] 0.063 | [5] 0.028

POLR2G (UniProt P62487)
inactive: [1] 0.082 | [2] 0.176 | [3] 0.001 | [4] 0.167 | [5] -0.016

POLD1 (UniProt P28340)
inactive: [1] 0.017 | [2] 0.019 | [3] 0.094 | [4] 0.048 | [5] 0

PELO (UniProt Q9BRX2)
inactive: [1] -0.037 | [2] 0.116 | [3] 0.103 | [4] 0.064 | [5] -0.049

PATL1 (UniProt Q86TB9)
inactive: [1] -0.019 | [2] -0.004 | [3] 0.095 | [4] 0 | [5] -0.021

PDIK1L (UniProt Q8N165)
inactive: [1] -0.255 | [2] 0.001 | [3] 0.044 | [4] 0.062 | [5] -0.005

PDE4DIP isoform 4 (UniProt Q5VU43)
Chain of UniProt Q5VU43 (Q5VU43 whole entry, looked up): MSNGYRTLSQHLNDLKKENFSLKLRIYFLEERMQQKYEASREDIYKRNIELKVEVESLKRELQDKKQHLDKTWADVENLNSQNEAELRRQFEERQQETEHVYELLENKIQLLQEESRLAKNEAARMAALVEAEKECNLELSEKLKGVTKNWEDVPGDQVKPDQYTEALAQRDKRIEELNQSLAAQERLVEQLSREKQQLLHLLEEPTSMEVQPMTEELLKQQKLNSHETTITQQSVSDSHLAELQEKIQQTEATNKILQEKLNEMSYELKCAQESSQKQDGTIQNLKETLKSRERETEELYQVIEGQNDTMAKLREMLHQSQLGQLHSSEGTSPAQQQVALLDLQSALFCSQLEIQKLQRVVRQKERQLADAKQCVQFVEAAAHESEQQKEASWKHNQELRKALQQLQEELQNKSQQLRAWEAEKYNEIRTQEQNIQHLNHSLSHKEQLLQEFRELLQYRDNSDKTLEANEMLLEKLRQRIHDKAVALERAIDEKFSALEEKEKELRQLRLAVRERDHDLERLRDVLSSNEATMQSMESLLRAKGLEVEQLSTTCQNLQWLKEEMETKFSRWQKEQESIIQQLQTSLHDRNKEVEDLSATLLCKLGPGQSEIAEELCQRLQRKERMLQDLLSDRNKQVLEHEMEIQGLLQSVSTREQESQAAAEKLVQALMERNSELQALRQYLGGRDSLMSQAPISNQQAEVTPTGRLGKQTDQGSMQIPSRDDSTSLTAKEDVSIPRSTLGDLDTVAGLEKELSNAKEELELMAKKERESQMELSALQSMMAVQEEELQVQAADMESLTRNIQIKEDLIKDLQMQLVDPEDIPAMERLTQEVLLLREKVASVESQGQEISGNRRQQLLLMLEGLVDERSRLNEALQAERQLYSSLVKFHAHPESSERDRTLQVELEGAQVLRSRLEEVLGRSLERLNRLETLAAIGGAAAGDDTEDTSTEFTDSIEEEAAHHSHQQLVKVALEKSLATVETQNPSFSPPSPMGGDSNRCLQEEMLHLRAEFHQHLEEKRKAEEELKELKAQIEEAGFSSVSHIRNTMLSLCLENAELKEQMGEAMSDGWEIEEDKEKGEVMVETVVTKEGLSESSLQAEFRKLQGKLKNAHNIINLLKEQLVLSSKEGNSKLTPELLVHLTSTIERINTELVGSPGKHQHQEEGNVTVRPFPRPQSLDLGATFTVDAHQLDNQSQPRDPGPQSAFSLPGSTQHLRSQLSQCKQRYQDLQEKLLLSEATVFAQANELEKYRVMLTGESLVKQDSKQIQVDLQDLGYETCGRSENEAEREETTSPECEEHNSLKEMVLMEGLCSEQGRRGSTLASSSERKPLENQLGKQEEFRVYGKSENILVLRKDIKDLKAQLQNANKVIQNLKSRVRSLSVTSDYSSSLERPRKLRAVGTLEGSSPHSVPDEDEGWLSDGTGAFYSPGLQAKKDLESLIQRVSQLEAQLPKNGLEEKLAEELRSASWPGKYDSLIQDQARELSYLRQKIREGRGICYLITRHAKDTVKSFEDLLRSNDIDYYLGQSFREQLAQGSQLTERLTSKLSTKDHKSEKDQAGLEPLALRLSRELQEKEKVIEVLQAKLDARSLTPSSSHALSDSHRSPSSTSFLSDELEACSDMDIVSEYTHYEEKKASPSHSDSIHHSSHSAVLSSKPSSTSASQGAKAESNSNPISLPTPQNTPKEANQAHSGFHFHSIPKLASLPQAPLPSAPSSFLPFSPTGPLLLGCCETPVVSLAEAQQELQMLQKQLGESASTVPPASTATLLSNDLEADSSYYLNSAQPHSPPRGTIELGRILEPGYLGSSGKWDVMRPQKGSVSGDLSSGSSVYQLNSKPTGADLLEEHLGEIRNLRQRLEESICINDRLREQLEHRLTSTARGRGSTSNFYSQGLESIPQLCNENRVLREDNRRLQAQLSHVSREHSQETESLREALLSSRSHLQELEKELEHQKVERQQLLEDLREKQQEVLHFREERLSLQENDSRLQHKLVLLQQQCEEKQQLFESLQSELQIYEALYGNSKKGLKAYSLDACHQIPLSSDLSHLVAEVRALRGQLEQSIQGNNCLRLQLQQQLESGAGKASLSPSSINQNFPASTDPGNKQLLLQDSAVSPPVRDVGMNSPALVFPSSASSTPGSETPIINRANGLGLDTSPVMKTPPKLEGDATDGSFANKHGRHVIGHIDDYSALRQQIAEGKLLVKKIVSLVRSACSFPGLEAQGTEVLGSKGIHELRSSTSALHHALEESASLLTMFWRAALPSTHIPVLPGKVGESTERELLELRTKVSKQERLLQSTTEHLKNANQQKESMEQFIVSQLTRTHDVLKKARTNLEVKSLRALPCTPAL
inactive: [1] 0.023 | [2] 0.043 | [3] 0.046 | [4] -0.023 | [5] -0.011

PLBD1 (UniProt Q6P4A8)
inactive: [1] 0.005 | [2] -0.011 | [3] -0.018 | [4] -0.006 | [5] 0.013

PLBD2 (UniProt Q8NHP8)
Chain of UniProt Q8NHP8 (Q8NHP8 whole entry, looked up): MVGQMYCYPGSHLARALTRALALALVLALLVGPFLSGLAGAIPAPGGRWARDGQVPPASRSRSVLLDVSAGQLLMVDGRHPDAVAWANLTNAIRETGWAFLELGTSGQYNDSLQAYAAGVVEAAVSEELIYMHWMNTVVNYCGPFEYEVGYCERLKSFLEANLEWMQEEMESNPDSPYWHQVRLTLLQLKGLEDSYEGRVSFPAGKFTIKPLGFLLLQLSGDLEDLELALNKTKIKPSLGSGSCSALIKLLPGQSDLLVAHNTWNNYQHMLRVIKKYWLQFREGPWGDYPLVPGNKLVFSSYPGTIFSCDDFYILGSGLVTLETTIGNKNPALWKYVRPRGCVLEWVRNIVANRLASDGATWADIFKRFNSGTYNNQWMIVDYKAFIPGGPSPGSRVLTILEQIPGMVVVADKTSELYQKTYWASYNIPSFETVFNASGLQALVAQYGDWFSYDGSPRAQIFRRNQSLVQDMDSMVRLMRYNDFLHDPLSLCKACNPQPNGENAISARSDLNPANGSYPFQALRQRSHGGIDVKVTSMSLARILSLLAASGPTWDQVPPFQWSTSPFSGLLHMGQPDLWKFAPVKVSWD
inactive: [1] 0.011 | [2] 0.01 | [3] 0.01 | [4] -0.006 | [5] 0.007

PTMA (UniProt P06454)
Chain of UniProt P06454 (P06454 whole entry, looked up): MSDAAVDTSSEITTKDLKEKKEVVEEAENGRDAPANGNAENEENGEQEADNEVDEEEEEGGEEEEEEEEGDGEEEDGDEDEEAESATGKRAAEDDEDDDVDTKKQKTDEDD
inactive: [1] 0.029 | [2] 0.017 | [3] -0.105 | [4] -0.166 | [5] -0.009

PARL (UniProt Q9H300)
inactive: [1] 0.017 | [2] -0.017 | [3] 0.045 | [4] 0.028 | [5] 0.031

QRICH1 (UniProt Q2TAL8)
inactive: [1] -0.029 | [2] -0.148 | [3] 0 | [4] -0.02 | [5] -0.016

PDE4A (UniProt P27815)
inactive: [1] -0.11 | [2] 0.128 | [3] 0.102 | [4] -0.112 | [5] 0.201

PJA2 (UniProt O43164)
Chain of UniProt O43164 (O43164 whole entry, looked up): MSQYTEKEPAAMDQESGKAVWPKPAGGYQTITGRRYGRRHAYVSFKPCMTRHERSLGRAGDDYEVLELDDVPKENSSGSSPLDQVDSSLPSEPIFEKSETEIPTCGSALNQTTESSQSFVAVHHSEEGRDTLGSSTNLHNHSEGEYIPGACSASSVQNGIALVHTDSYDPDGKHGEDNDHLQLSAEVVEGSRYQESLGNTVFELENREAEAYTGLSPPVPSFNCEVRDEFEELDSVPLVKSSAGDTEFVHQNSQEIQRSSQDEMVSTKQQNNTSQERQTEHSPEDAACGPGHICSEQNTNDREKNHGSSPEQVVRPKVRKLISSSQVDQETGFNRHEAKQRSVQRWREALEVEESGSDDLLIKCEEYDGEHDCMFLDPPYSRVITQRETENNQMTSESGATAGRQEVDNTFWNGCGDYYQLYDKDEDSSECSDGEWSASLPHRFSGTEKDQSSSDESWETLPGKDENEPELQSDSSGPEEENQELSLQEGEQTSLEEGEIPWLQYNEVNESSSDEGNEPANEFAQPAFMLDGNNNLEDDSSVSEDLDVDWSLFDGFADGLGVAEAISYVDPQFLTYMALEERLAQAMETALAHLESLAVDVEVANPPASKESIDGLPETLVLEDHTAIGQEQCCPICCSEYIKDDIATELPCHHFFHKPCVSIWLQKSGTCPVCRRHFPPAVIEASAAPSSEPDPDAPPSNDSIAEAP
inactive: [1] 0.005 | [2] -0.042 | [3] 0.021 | [4] 0.006 | [5] 0.024

PIGG (UniProt Q5H8A4)
inactive: [1] 0.12 | [2] 0.031 | [3] -0.091 | [4] 0.006 | [5] -0.003

PUF60 (UniProt Q9UHX1)
inactive: [1] 0.031 | [2] 0.033 | [3] 0.081 | [4] -0.036 | [5] 0.007

PGK2 (UniProt P07205)
inactive: [1] -0.1 | [2] 0.046 | [3] 0.153 | [4] 0.037 | [5] 0.034

PRKCA (UniProt P17252)
inactive: [1] -0.035 | [2] 0.124 | [3] 0.14 | [4] 0.002 | [5] -0.038

PDCD6 (UniProt O75340)
inactive: [1] -0.024 | [2] 0.057 | [3] 0.107 | [4] -0.052 | [5] 0.003

PBK (UniProt Q96KB5)
inactive: [1] -0.06 | [2] 0.016 | [3] 0.067 | [4] 0.023 | [5] -0.016

PYGB (UniProt P11216)
inactive: [1] 0.024 | [2] 0.037 | [3] 0.003 | [4] 0.015 | [5] -0.003

PFDN1 (UniProt O60925)
inactive: [1] -0.102 | [2] 0.155 | [3] 0.061 | [4] -0.171 | [5] -0.061

POLR1A (UniProt O95602)
inactive: [1] 0.049 | [2] -0.043 | [3] -0.044 | [4] 0.096 | [5] -0.015

PLEKHM2 (UniProt Q8IWE5)
inactive: [1] -0.027 | [2] 0.076 | [3] -0.016 | [4] 0.089 | [5] -0.048

PLCG1 isoform 2 (UniProt P19174)
inactive: [1] -0.059 | [2] 0.038 | [3] 0.033 | [4] 0.063 | [5] -0.028

RAB11FIP1 (UniProt Q6WKZ4)
inactive: [1] 0.041 | [2] 0.071 | [3] 0.086 | [4] -0.006 | [5] 0.046
